# Assay results: PubChem BioAssay (NCATS)
# Results filed as inconclusive are left out. Activity calls are given as the source filed them. Calls come from the whole dose curve.
# Biological target: Atrial natriuretic peptide receptor 1 (Homo sapiens) (UniProt P16066)
# Experiment: Natriuretic polypeptide receptor (hNpr1) antagonism - Pilot CMLD screen (AID 1347052);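 note: HEK293 cells with hNpr1 stimulated by hNppA peptide at 0.1 nM; cGMP level read as GloSensor luciferase luminescence after agonist stimulation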
# Conditions: HEK293 hNpr1 GloSensor cGMP luminescence, ANP-stimulated; series mostly up to 9.22 µM; activity change, negative = inhibition: at the top concentration
# % is set by controls: 0 for no effect and ±100 for the full control effect.
# Chain of Atrial natriuretic peptide receptor 1 (Homo sapiens) (P16066 whole entry, looked up): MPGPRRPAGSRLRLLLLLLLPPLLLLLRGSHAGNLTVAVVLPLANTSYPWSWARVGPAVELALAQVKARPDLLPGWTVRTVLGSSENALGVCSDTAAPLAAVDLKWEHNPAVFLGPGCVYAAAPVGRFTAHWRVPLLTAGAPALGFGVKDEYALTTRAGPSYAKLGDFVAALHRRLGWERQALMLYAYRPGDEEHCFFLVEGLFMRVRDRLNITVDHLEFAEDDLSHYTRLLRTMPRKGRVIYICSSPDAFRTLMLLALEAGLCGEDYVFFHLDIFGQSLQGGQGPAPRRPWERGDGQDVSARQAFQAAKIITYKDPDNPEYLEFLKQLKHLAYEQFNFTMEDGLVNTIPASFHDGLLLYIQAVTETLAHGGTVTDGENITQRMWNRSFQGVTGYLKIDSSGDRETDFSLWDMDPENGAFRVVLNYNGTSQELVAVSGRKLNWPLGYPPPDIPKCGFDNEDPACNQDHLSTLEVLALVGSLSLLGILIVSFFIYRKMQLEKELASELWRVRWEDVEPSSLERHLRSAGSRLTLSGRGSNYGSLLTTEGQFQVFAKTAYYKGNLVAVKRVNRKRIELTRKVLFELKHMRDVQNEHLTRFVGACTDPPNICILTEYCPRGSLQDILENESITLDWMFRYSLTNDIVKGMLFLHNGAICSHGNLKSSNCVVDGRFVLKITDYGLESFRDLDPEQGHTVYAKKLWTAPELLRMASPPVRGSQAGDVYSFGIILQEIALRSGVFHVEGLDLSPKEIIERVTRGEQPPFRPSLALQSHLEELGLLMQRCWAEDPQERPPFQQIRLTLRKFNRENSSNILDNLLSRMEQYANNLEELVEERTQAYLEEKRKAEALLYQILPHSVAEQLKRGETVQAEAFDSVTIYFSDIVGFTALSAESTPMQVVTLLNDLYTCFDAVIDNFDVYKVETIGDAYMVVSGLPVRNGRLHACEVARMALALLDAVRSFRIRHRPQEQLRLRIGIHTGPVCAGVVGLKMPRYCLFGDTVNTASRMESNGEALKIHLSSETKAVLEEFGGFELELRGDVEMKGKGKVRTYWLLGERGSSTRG
row,Structure (SMILES),"activity change, negative = inhibition"
1,C=C(C(=O)C(C)(C)O)C(O)c1ccc([N+](=O)[O-])cc1 (centres undefined),0.422% (inactive)
2,COc1cc(CO[C@H]2C=C[C@@H](c3ccccc3)O[C@H]2CO)cc(OC)c1,7.68% (inactive)
3,COc1cc([C@@H](NC(=O)C(F)(F)F)C2CCCCC=C2c2ccccc2)cc(OC)c1OC (some centres undefined),2.61% (inactive)
4,CCOC(=O)CCN1C(=O)[C@@H]2[C@H]3[C@H](O)[C@H](O)CC(=NOCc4ccccc4)[C@@H]3CC[C@H]2C1=O,1.7% (inactive)
5,C[C@H]1C=CCC(=O)NCc2cccc(c2)CNC(=O)N[C@@H]1c1ccccc1,-7.66% (inactive)
6,COc1cc2c(cc1OC)[C@@]1(c3ccccc3)CCCC[C@H]1[C@@H]2NC(=O)C(F)(F)F,11.4% (inactive)
7,COc1cc2c(c(OC)c1OC)[C@@]1(c3ccccc3)CCCC[C@H]1[C@@H]2NC(=O)C(F)(F)F,4.74% (inactive)
8,CC1=CC[C@@H](C)O[C@@]2(C1)C(=O)N(Cc1ccc(F)cc1)c1ccccc12,2.46% (inactive)
9,CC(=O)O[C@@H]1C(CO[Si](C)(C)C(C)(C)C)=C(Br)C(=O)[C@@H]2O[C@]12C,-0.457% (inactive)
10,CC12C=C(C=Cc3ccc(F)cc3)C(C)(C1)C(c1ccc(F)cc1)CC2=O (centres undefined),9.67% (inactive)
11,COC(=O)CCC(=O)OC1(C)C(=O)C=C2C=C(C3CC3)OC=C2C1=O (centres undefined),13% (inactive)
12,COc1ccc([C@]23Cc4ccccc4[C@H](O2)c2c(cc(-c4ccccc4)oc2=O)O3)cc1,3.34% (inactive)
13,COCC=CC1=CC2=CC(=O)C(C)(OC(=O)c3cnc4ccccc4n3)C(=O)C2=CN1CCc1c[nH]c2ccccc12 (centres undefined),-2.56% (inactive)
14,C#CCCCON=C1C[C@@H](O)[C@H](O)[C@H]2[C@@H]3C(=O)N(Cc4ccc5c(c4)OCO5)C(=O)[C@@H]3CC[C@@H]12,8.45% (inactive)
15,CC1(OC(=O)c2ccc(Cl)nc2)C(=O)C=C2C=C(c3ccsc3)OC=C2C1=O (centres undefined),1.19% (inactive)
16,COC(=O)CC=C[C@@H](C)[C@@H](C=NOC[C@H]1O[C@H](c2ccccc2)C=C[C@H]1Oc1ccc(OC)cc1)N[S+](=O)([O-])c1ccc(C)cc1,-0.259% (inactive)
17,CCc1cc2c(nc1CC)CCN(CCC(C)=NO[C@@H]1O[C@H](COC(C)=O)[C@@H](OC(C)=O)[C@H](OC(C)=O)[C@@H]1OC(C)=O)C2,1.63% (inactive)
18,CC(=O)OC[C@H]1O[C@H](CCON=C(C)CCN2CCCCc3nc(C)c(C)cc32)C=C[C@H]1OC(C)=O,-2.79% (inactive)
19,COc1ccc([C@]23Cc4cc(OC)c(OC)cc4[C@H](O2)c2c(cc(C)oc2=O)O3)cc1,-0.0632% (inactive)
20,CC=Cc1cc2ccccc2c2c(C(=O)OC)c(C(=O)OC)c(C(=O)OC(C)(C)C)n12,-1.08% (inactive)

row,Structure (SMILES),"activity change, negative = inhibition"
1,O=C(NC(CC1=CCCCC1)c1ccc2ccccc2c1)C(F)(F)F (centres undefined),4.28% (inactive)
2,COCCN1C(=S)NC(c2cccc(F)c2)C(C(=O)OC)=C1C (centres undefined),2.91% (inactive)
3,C[C@H]1C=CCC(=O)N[C@@H](c2ccc3ccccc3c2)[C@@H](C)C=CCC(=O)N[C@@H]1c1ccc2ccccc2c1,1.32% (inactive)
4,C[C@]12C[C@@](C)(C=C1C=Cc1ccc(C(F)(F)F)cc1)C(=O)C[C@H]2c1ccc(C(F)(F)F)cc1,0.907% (inactive)
5,CC12C=C(C=Cc3ccccc3)C(C)(C1)C(c1ccccc1)CC2=O (centres undefined),-2.8% (inactive)
6,COc1ccc2c(c1)O[C@@H](c1cccc(C(F)(F)F)c1)[C@H](OC(=O)Nc1cc(OC)c(OC)c(OC)c1)C2=O,6.27% (inactive)
7,C[C@H]1Cc2c(COc3ccccc3)nc3c(c2CO1)CN(S(=O)(=O)c1ccc2c(c1)OCCN2C)CC3,-0.366% (inactive)
8,COc1cccc(-c2coc3ccc(Br)cc3c2=O)c1,-17.2% (inactive)
9,C[C@@H]1C=CCC(=O)N2[C@H](CC(=O)N[C@@H]1c1ccccc1)C[C@@H](C)[C@@H]2c1ccccc1,6.71% (inactive)
10,CC12C=C(C=CCCc3ccco3)C(C)(C1)[C@H](CCc1ccco1)CC2=O (some centres undefined),-0.725% (inactive)
11,O=C1[C@@H]2[C@H]3[C@H](O)[C@H](O)CC(=NOC[C@@H](O)COCc4ccco4)[C@@H]3CC[C@H]2C(=O)N1Cc1ccccc1,5.32% (inactive)
12,Oc1ccc2c(c1-c1c(O)c(Br)cc3c1CCCC3)CCCC2,0.411% (inactive)
13,COC(=O)[C@@H]1CC23C(=NC(c4ccc([N+](=O)[O-])cc4)=C(C(F)(F)F)[C@@H]2N(C)c2ccccc23)N1C(C)=O (some centres undefined),12.2% (inactive)
14,COC(=O)[C@]1(C=C2c3ccccc3C[C@H](OC)[C@@H]2C)[C@@H]2CC=C[C@@H]21,5.99% (inactive)
15,COc1cccc([C@@H](NC(=O)C(F)(F)F)[C@@H]2CCCC=C2c2ccccc2)c1,3.33% (inactive)
16,COc1ccc([C@]23Cc4c(ccc5ccccc45)[C@H](O2)C2=C(CCCC2=O)O3)cc1,3.23% (inactive)
17,COc1cc(CCN2C(=O)NC(c3cccc(C(F)(F)F)c3)C(C(C)=O)=C2C)cc(OC)c1OC (centres undefined),0.105% (inactive)
18,Cc1cc2c(c(=O)n1Cc1ccccc1)[C@H]1O[C@](CCCCN3C(=O)c4ccccc4C3=O)(Cc3cc(C#N)ccc31)O2,0.427% (inactive)
19,CC1=CC[C@@H](COc2ccccc2)O[C@@]2(C1)C(=O)N(CC1CC1)c1ccccc12,3.75% (inactive)
